# Compound activity from PubChem.
# MCL1 BIM primary: disrupts human MCL1 binding to BIM-BH3 peptide; 320,000 tested, 0.68% active; inhibition, % at 10.9 µM; GST-MCL1 / FITC-Bim-BH3 fluorescence polarization;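 active means inhibition above the mean inhibition of all tested compounds plus 3 SD, set per campaign, cut at about 40% in these data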;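 further: 0% = DMSO wells and 100% = unlabeled Bim-BH3 peptide control; higher means more loss of mP so more displacement of Bim peptide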
# Target sequence (Q07820 whole entry, looked up): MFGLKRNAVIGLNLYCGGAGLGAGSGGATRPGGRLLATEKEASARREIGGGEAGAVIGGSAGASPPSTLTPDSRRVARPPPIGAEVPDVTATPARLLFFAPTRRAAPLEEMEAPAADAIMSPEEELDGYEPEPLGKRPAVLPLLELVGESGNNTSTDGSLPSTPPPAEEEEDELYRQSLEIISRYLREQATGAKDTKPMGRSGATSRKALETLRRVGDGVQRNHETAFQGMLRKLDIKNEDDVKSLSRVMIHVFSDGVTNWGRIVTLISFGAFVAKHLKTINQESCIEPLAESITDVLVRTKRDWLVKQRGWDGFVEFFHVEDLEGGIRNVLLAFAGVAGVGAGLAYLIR
# MEX-5 binding: C. elegans MEX-5 TCR-2 RNA binding activity. activity score (negative = inhibition of binding), % at 10 µM. Q9XUB2. 300,000 tested, 0.38% active. MEX-5/FITC-TCR2 RNA binding, fluorescence polarization; hits give low values;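 active means inhibition past about -25% in most replicates, and total fluorescence under double the plate's negative control median, limit read from the data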;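 further: 0% = DMSO and -100% = 5 µM competing unlabeled TCR2 RNA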
# Bcl-xL primary: inhibitors of human Bcl-xL; Q07817; GST-Bcl-xL / FITC-Bim BH3 peptide fluorescence polarization; inhibition, % at 10.9 µM; 320,000 tested, 0.7% active; AID 2129;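 active means inhibition above the mean of all tested compounds plus 3 SD, cutoff set per campaign, cut at about 30% in these data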;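 further: 0% = DMSO wells and 100% = unlabeled Bim-BH3 peptide competitor; inhibitors lower millipolarization by displacing the labeled peptide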
# Target sequence (Q07817 whole entry, looked up): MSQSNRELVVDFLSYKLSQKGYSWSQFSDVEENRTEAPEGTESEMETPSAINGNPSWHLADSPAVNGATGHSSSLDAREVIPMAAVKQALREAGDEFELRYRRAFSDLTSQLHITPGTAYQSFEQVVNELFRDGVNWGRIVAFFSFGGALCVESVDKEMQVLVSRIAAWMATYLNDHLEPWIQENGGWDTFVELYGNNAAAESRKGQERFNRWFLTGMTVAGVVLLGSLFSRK
# GLD-1 TGE inh: GLD-1-TGE RNA interaction inhibition (C. elegans); Q17339; purified GLD-1 + fluorescein TGE RNA, fluorescence polarization; inhibition, % at 5.96 µM; 320,000 tested, 0.44% active; AID 2280;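 active means percent inhibition above a per-plate cutoff, the plate mean of test compounds plus 3 SD, cut at about 30% in these data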;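 further: 0% = DMSO wells with GLD-1 and probe and 100% = wells lacking GLD-1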
# EBV gp42 inh: EBV gp42 inhibition | Fluorescence polarization binding assay, mP read-out | inhibition, % (tested at 21.74 µM) | 220,000 tested, 0.42% active; in the data active means inhibition above about 50%
# eLon inh: E. coli protease La inhibition | purified E. coli Lon protease, fluorescence polarization | P0A9M0 | inhibition, % at 7.94 µM | 360,000 tested, 0.42% active; in the data active means inhibition above about 13%, passing the limit was not always enough;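 further: 0% = enzyme with probe and DMSO and 100% = no enzyme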
# Bcl-xL conf: counter-screen for MCL1 inhibitors: confirmation of human Bcl-xL inhibitors | shares compounds with MCL1 BIM primary | inhibition, % at 10.9 µM | GST-Bcl-xL / FITC-Bim BH3 peptide FP binding | 1,700 tested, 54% active;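 active means inhibition above a cutoff equal to the mean inhibition of all tested compounds plus 3 SD, cut at about 30% in these data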;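 further: 0% = DMSO wells and 100% = unlabeled Bim BH3 control peptide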
# MCL1 BIM confirm: confirmation of human MCL1 and BIM-BH3 interaction inhibitors | AID 2168 | inhibition, % at 10.9 µM | shares compounds with MCL1 BIM primary | 1,700 tested, 61% active | GST-MCL1 / FITC-Bim-BH3 fluorescence polarization;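 active means inhibition above the average of all tested compounds plus 3 SD, cut at about 40% in these data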;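 further: 0% = DMSO wells and 100% = unlabeled Bim-BH3 control peptide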
# * marks the source's active call; other numbers are inactive results; x = no result shown; + = active, no number. Compounds with a hit are over-represented: about 1.5% of the library has one in this group of screens.
SMILES,MCL1 BIM primary,MEX-5 binding,Bcl-xL primary,GLD-1 TGE inh,EBV gp42 inh,eLon inh,Bcl-xL conf,MCL1 BIM confirm
C[C@H](O)C(=O)C1=Nc2c(nc(N)[nH]c2=O)NC1,10.0,x,14.0,14.4,x,6.9,x,x
N#CC12C(N)=NC3(OCCO3)C1(C#N)C1=C(CCC1)NC2c1ccccc1 (centres undefined),64.2*,-8.1,34.8*,63.4*,-6.8,1.5,18.2,24.3
CCn1c(C)cc(/C=C2/NC(=O)N(Cc3ccccc3F)C2=O)c1C,12.3,-2.0,13.8,12.1,-3.7,-15.7,x,x
O=C(c1cccc(-n2cccc2)c1)N1CCN(S(=O)(=O)c2ccccc2)CC1,51.2*,0.3,11.6,2.2,x,-19.6,32.2*,88.4*
Nc1cc(C(=O)O)c(N)c2c1C(=O)c1ccccc1C2=O,180.4*,-100.9*,155.3*,112.4*,119.0*,50.9*,161.2*,195.1*
Cc1ccc(-c2cc(C(=O)N3CCCc4ccccc43)c3ccccc3n2)cc1,6.5,-0.1,2.1,6.7,-1.6,-0.8,x,x
CC(NC(=O)Cc1ccccc1)c1cc2c(cc1Br)OCCCO2 (centres undefined),7.2,-0.5,4.2,2.1,-14.8,-11.7,x,x
Cc1ccc(CNC(=O)CC(C)S(=O)(=O)c2ccc3c(c2)NC(=O)CS3)o1 (centres undefined),85.6*,-17.4,84.6*,45.6*,x,-31.5,8.2,-8.6
CC(C)[C@H]1COCCS(=O)(=O)N1Cc1ccccc1-c1cccc(Cl)c1,x,x,x,x,x,-9.7,x,x
NC(CO)C(=O)NNCc1ccc(O)c(O)c1O (centres undefined),71.8*,-33.4*,36.1*,22.1,-3.2,23.7,36.7*,60.7*
Cc1cccc(CNC(=O)C2CCC(=O)N(CCCc3ccccc3)C2)c1 (centres undefined),x,x,x,x,x,-10.8,x,x
NNC(=O)c1cc(O)c(O)c(O)c1,54.1*,-21.8,25.5,3.5,2.8,-8.1,34.4*,46.2*
COC(=O)Sc1nc(N2CCOCC2)c2c(c1C#N)CC(C)(C)OC2,3.1,0.9,6.7,0.3,-9.4,8.4,x,x
O=C(CN1C(=O)C2C3CCC(C3)C2C1=O)NCc1ccco1 (centres undefined),52.8*,3.8,5.9,-2.9,3.1,-6.1,7.2,8.5
CC(Oc1ccc(F)cc1)C(=O)Nc1cccc(-c2nn[nH]n2)c1 (centres undefined),41.1*,-2.8,12.9,3.3,x,-4.6,-4.0,-22.8
COC(=O)C1=COC(C)C2CN3CCc4c([nH]c5cc(OC)c(OC)cc45)C3CC12 (centres undefined),96.2*,-35.4*,92.1*,53.1*,74.1*,37.2,94.3*,113.4*
COc1ccc(CN2CCN(C(=O)CCC(=O)c3ccc(C)s3)CC2)cc1OC,1.6,x,2.2,-4.0,x,-10.3,x,x
O=C(C1=C(O)C(=O)N(c2nc3ccc(Cl)cc3s2)C1c1ccco1)c1ccco1 (centres undefined),56.6*,x,19.3,1.2,x,-26.8,26.1,47.6*
CCN(c1ccccc1)S(=O)(=O)c1cccc(C(=O)N2CCN(S(=O)(=O)c3ccccc3)CC2)c1,2.1,1.8,0.4,3.8,x,0.8,x,x
C/C(N)=C(/C#N)C(=O)CSc1nnc(Nc2cccc(C)c2)s1,40.2*,1.2,7.8,9.2,17.1,3.5,13.7,40.8*
CCNc1ccccc1CP(=O)(c1ccccc1)c1ccccc1O (centres undefined),+,-1.1,+,+,x,x,30.0,17.8
CC1=Nc2ccccc2/C1=C\c1nc(-c2ccc(F)cc2)oc1O,+,-36.3*,+,172.1*,137.9*,-41.6,91.6*,141.4*
O=C1C2C3CCC(C3)C2C(=O)N1Cc1ccco1 (centres undefined),-8.7,2.4,-9.4,2.0,-13.2,-1.2,x,x
O=C(CNC(=O)C12CC3CC(CC(C3)C1)C2)NCc1ccccc1,-5.5,-1.4,-0.5,6.7,x,4.0,x,x
CN(C)C1CN(Cc2cn(Cc3ccc(C(F)(F)F)cc3)nn2)S(=O)(=O)C1 (centres undefined),x,x,x,x,x,0.5,x,x
SMILES,MCL1 BIM primary,MEX-5 binding,Bcl-xL primary,GLD-1 TGE inh,EBV gp42 inh,eLon inh,Bcl-xL conf,MCL1 BIM confirm
CCN(CC)c1ccc(/C=C/C(=O)C2C(=O)C=C(C)OC2=O)cc1 (centres undefined),79.4*,34.3,76.2*,-102.4,-75.3,-244.0,78.8*,124.8*
Cn1c(COc2ccc(Cl)cc2)nnc1SCC(=O)NC1CCCC1,-2.5,-1.3,-2.2,5.0,x,-4.8,x,x
COc1ccc2nc(SCC(=O)Nc3ccc(S(=O)(=O)N4CCCC4)cc3)c(C#N)cc2c1,-16.5,10.3,-14.4,-44.8,-61.4,-22.6,x,x
O=C(O)c1cn(Cc2ccccn2)c(=O)c2ccccc12,3.8,-2.2,-0.2,4.7,-2.0,-7.7,x,x
O=C(CNC(=S)N(Cc1ccccc1)Cc1ccccc1F)NCc1ccc(Cl)cc1,x,-1.5,x,x,5.8,4.3,x,x
Cc1n(C)c2cc(Cl)ccc2[n+]1Cc1ccccc1,-14.2,-0.2,-11.0,11.5,-13.7,4.7,x,x
O=S(=O)(c1cc(O)ccc1O)c1cccc2c(S(=O)(=O)c3cc(O)ccc3O)cccc12,45.8*,-3.5,9.3,7.6,x,-3.6,23.9,51.7*
CC(=O)Nc1ccc(/C=N/N2CCCCC2)cc1,4.6,-1.0,0.8,3.5,-7.9,-1.4,x,x
CCNc1ccc(Br)cc(C(=O)/C=C/c2ccc3c(c2)OCO3)c1=O,47.0*,-3.7,13.0,8.9,34.1,-1.3,-26.4,-44.6
Cc1cc(NC(=O)Cc2cccs2)no1,61.9*,x,9.9,-11.9,71.2*,-9.3,18.5,69.4*
COc1ccc(CC(=O)Nc2cccc(C(=O)Nc3cccc(C)c3)c2)cc1,117.6*,-0.4,5.7,6.2,-4.2,x,0.8,4.7
COc1ccc2nc(N3CCCC3)c(C#N)cc2c1,66.9*,2.5,73.5*,49.0*,126.7*,0.4,115.0*,130.0*
CC(Sc1nnc(-c2cccnc2)n1N)C(=O)NCCC1=CCCCC1 (centres undefined),x,x,x,x,x,-2.5,x,x
CCCC1=NN2C(=N)/C(=C\c3ccc(SCc4ccco4)o3)C(=O)N=C2S1,79.7*,-15.9,70.0*,23.7,-25.5,-103.2,6.7,26.2
Cc1cccc2c1NC(=O)C21OCC(CO)([N+](=O)[O-])CO1 (centres undefined),-5.2,2.3,-0.4,-3.9,x,-0.1,x,x
O=C(CN(C(=O)c1ccccc1Cl)N1C(=O)C2C3C=CC(C3)C2C1=O)c1cccs1 (centres undefined),-8.6,1.5,0.6,3.0,3.9,0.3,x,x
